Shown are actives, neighbours in structure and some others; about 12% of the full set was active somewhere.
Lmaj promast – inhibitors of Leishmania major promastigote growth; Leishmania major promastigotes, resazurin fluorescence viability; actives 9% (n = 200,000); inhibition, % at 10 µM; in the data active = inhibition above about 50%;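 note: promastigotes grown with compound for 44 hours at 28 °C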
Arbovirus anti – blocks arbovirus infection; arbovirus infection cell-based antiviral screen; inhibition, % at 10 µM; actives 0.37% (n = 200,000); AID 1251; in the data active = inhibition above about 30%
WT yeast gro inh – growth inhibition of WT yeast, mitochondrial fusion screen. mitochondrial fusion phenotypic screen, WT strain. inhibition, % at 10 µM. actives 2.1% (n = 190,000); in the data active = inhibition above about 58%; tested in S. cerevisiae
CHOP inhibitor – CHOP inhibition in unfolded protein response; actives 3.8% (n = 220,000); AID 2732; inhibition, % at 10 µM; CHO-K1 CHOP-promoter luciferase, tunicamycin-induced, 15-18 h;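 active = compounds that reduced the stress-induced luciferase reporter signal by more than about 70% of percent inhibition, limit read from the data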;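 note: 0% = tunicamycin plus vehicle and 100% = wells without tunicamycin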
Numbers without * were called inactive; x = no result shown.

SMILES	Lmaj promast	Arbovirus anti	WT yeast gro inh	CHOP inhibitor
CC(C)c1cc(Br)ccc1OCCCN1C(=O)NC(C)(C)C1=O	5	-9	17	73*
O=C1C2=C(CCCC2)C(=O)N1c1cccc(OCCBr)c1	-6	4	-4	-18
CCSc1nnc(NC(=O)C2CCCCC2C(=O)O)s1 (centres undefined)	-3	11	-11	14
Cc1nc(C)c(-c2csc(Nc3ccc(F)cc3)n2)s1	39	-4	73*	-36
CCOc1ccc(C(=O)/C=C/c2ccccc2C(F)(F)F)cc1	-3	-1	14	7
O=C(O)COc1ccc(/C=C/c2nc3ccc([N+](=O)[O-])cc3s2)cc1	x	x	x	-17
COc1ccc(-c2nnc(SCC(=O)N(Cc3ccccc3)C(C)(C)C)o2)cc1OC	57*	5	25	57
Cc1nnc(-n2ncc(C#N)c2N)c2nn(-c3ccccc3F)c(C)c12	-7	x	x	x
O=C(NC(NC(=S)Nc1cccc(C(=O)O)c1)C(Cl)(Cl)Cl)OCc1ccccc1 (centres undefined)	-5	0	2	-5
CC1Cc2ccccc2N1CC(=O)NC(c1ccccc1)c1ccccc1 (centres undefined)	-3	-3	15	87*
O=C(N/N=C/c1cc(Cl)ccc1O)c1ccccc1Br	98*	-15	4	49
CCOC(=O)c1nnn(-c2nonc2N)c1CN1CCCCCC1	-5	8	-9	28
CC1(C)CC(N2CCCCC2)=CC(=[N+]2CCCCC2)C1	100*	10	13	9
COC(=O)c1cn[nH]c1NC(=S)Nc1ccc(C)cc1Cl	6	15	15	-34
COc1ccccc1N1CCN(C(CNS(=O)(=O)c2cc(F)ccc2F)c2cccnc2)CC1 (centres undefined)	90*	3	-6	14
O=C(O)CCC(=O)N1CCN(c2ncccc2C(F)(F)F)CC1	x	x	x	-5
CC1=NN(c2ccc(C)cc2C)C(=O)C1C(c1ccccc1)C1C(=O)N(c2ccc(C)cc2C)N=C1C (centres undefined)	5	-4	73*	17
O=C(CC(SCc1ccco1)c1ccc(O)cc1)c1cccs1 (centres undefined)	29	-9	-2	11
Cc1nnc(SCC(=O)N(C)c2ccccc2)n1Cc1ccccc1	-4	4	-5	9
OC(COCc1cccs1)CN1CCN(c2cccc(Cl)c2)CC1 (centres undefined)	99*	-9	-18	51
O=c1cnc2cc([N+](=O)[O-])ccc2[nH]1	-6	-2	-4	-1
CCc1c(O)nc(SCC(=O)Nc2ccc(OC)cc2)n(C2CCCCC2)c1=O	-8	3	22	77*
Cn1c2c(c(=O)n(C)c1=O)C(C(F)(F)F)(C(F)(F)F)N=C(c1ccc(Cl)cc1)N2	100*	-14	26	77*
CC(Cl)C(=O)c1ccc2c(c1)CCN2C(=O)C1CC1 (centres undefined)	96*	2	-9	-473
CC1(C)CC(O)(CNCc2ccc3c(c2)OCO3)CCO1 (centres undefined)	75*	-4	-1	48
SMILES	Lmaj promast	Arbovirus anti	WT yeast gro inh	CHOP inhibitor
COc1ccc(NC(=O)NCCC2=CCCCC2)cc1	2	2	-2	4
COc1cc(NC(=O)CC(C)C)ccc1NC(=O)c1ccco1	3	0	-2	x
COc1ccc(S(=O)(=O)N2CCN(S(=O)(=O)c3ccc4c(c3)OCCO4)CC2)cc1C	61*	6	21	18
CC(=O)NC1CC2CCC(C1)N2Cc1ccc(C)cc1 (centres undefined)	90*	-2	-4	13
FC(F)(F)c1ccccc1C1C2=C(Nc3ncnn31)c1ccccc1CCC2 (centres undefined)	96*	7	9	41
O=C(NC1CCN(C(=S)NCCc2ccccc2)CC1)C1CCCCC1	-3	6	4	-5
O=C(c1ccc(COc2ccc(Cl)cc2)cc1)N1CCCCC1	-1	-11	60*	29
Cc1cccc(Sc2nc(-c3ccccc3)ncc2C(=O)O)c1	-7	32*	-16	1
O=C(CCC(=O)N1CCN(c2ccccc2)CC1)Nc1nnc(C2CCCCC2)s1	x	x	x	8
COC(=O)Cc1ccc(NC(=S)N2CCN(c3cc(Cl)ccc3C)CC2)cc1	1	6	11	26
Cn1cc(C2=C(c3ccc(Cl)cc3Cl)C(=O)NC2=O)c2ccccc21	x	x	x	86*
O=C(CC1SC(=O)N(Cc2cccc3ccccc23)C1=O)Nc1nccs1 (centres undefined)	8	5	24	73*
Cc1c(Cl)c([N+](=O)[O-])nn1CCCC(=O)Nc1sc2c(c1C#N)CCC2	21	-2	-5	1
Nc1cc2c(cc1[N+](=O)[O-])OCCOCCOCCO2	-4	-7	-7	7
CC(C/C=N/NC(=O)COc1cc(Cl)ccc1Cl)c1ccccc1 (centres undefined)	-3	-9	3	79*
